# Source: article PMC8384837, “Expanding the binding specificity for RNA recognition by a PUF domain”
# Tests used:
# Assay in all cases: yeast three-hybrid, YBZ-1, SC-Leu-His + 0.5 mM 3-AT, 4 days
# Conditions in all cases: tags: N-Gal4 AD-HA kept; label: inside an RPR1-promoter hybrid RNA with tandem MS2 sites; ssRNA
# PUM1 PUF domain R5-GKS = PUM1 PUF domain R5-GKS (Homo sapiens, UniProt Q14671 828-1176, C1007G;R1008K;Q1011S)
# How it was run: (§1)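 Matching RNA elements and Pumilio-1 PUF domain libraries, randomized at the three base-contacting residues of every repeat, were co-expressed from a centromeric plasmid in strain YBZ-1 (LexA–MS2 coat fusion, HIS3 reporter). The repeat regions were PCR-amplified and Illumina-sequenced from cells grown four days on SC-Leu (input) or SC-Leu-His + 0.5 mM 3-AT (selection). The interaction score is the log change in variant frequency from input to selection. It is computed in log2, with a pseudocount of 1 for absent variants.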
# PUM1 PUF domain R5-RQA = PUM1 PUF domain R5-RQA (Homo sapiens, UniProt Q14671 828-1176, C1007R;R1008Q;Q1011A)
# How it was run: as §1
# PUM1 PUF domain R5-GGE = PUM1 PUF domain R5-GGE (Homo sapiens, UniProt Q14671 828-1176, C1007G;R1008G;Q1011E)
# How it was run: as §1
# PUM1 PUF domain R5-SED = PUM1 PUF domain R5-SED (Homo sapiens, UniProt Q14671 828-1176, C1007S;R1008E;Q1011D)
# How it was run: as §1
# PUM1 PUF domain R3-AIE = PUM1 PUF domain R3-AIE (Homo sapiens, UniProt Q14671 828-1176, C935A;R936I;Q939E)
# How it was run: as §1
# PUM1 PUF domain R7-EFS = PUM1 PUF domain R7-EFS (Homo sapiens, UniProt Q14671 828-1176, S1079E;N1080F;E1083S)
# How it was run: as §1
# PUM1 PUF domain R4-RIF = PUM1 PUF domain R4-RIF (Homo sapiens, UniProt Q14671 828-1176, N971R;H972I;Q975F)
# How it was run: as §1
# PUM1 PUF domain R4-DWA = PUM1 PUF domain R4-DWA (Homo sapiens, UniProt Q14671 828-1176, N971D;H972W;Q975A)
# How it was run: as §1
# PUM1 PUF domain R3-RIY = PUM1 PUF domain R3-RIY (Homo sapiens, UniProt Q14671 828-1176, C935R;R936I;Q939Y)
# How it was run: as §1
# PUM1 PUF domain R7-TVW = PUM1 PUF domain R7-TVW (Homo sapiens, UniProt Q14671 828-1176, S1079T;N1080V;E1083W)
# How it was run: as §1
sequence,measurement,setting,value
GGCUAGAACUAGUGGAUCCCCCGGCGCCCGGCGGCUCGAGCCCGGGUAAGUGUUAAUAGUCUGCAUGCCGCCGGGCGCCAUGCCUGCAGGUCGACUCUAGAAAACAUG,binding signal,PUM1 PUF domain R5-GKS,3.25 log2 enrichment (interaction score)
same,binding signal,PUM1 PUF domain R5-RQA,5.37 log2 enrichment (interaction score)
GGCUAGAACUAGUGGAUCCCCCGGCGCCCGGCGGCUCGAGCCCGGGUAAGUGUGAAUAGUCUGCAUGCCGCCGGGCGCCAUGCCUGCAGGUCGACUCUAGAAAACAUG,binding signal,PUM1 PUF domain R5-RQA,0.37 log2 enrichment (interaction score)
same,binding signal,PUM1 PUF domain R5-GGE,3.62 log2 enrichment (interaction score)
same,binding signal,PUM1 PUF domain R5-SED,5.49 log2 enrichment (interaction score)
GGCUAGAACUAGUGGAUCCCCCGGCGCCCGGCGGCUCGAGCCCGGGUAAGUGUAAGUAGUCUGCAUGCCGCCGGGCGCCAUGCCUGCAGGUCGACUCUAGAAAACAUG,binding signal,PUM1 PUF domain R3-AIE,2.83 log2 enrichment (interaction score)
GGCUAGAACUAGUGGAUCCCCCGGCGCCCGGCGGCUCGAGCCCGGGUAAGUCUAAAUAGUCUGCAUGCCGCCGGGCGCCAUGCCUGCAGGUCGACUCUAGAAAACAUG,binding signal,PUM1 PUF domain R7-EFS,2.94 log2 enrichment (interaction score)
GGCUAGAACUAGUGGAUCCCCCGGCGCCCGGCGGCUCGAGCCCGGGUAAGUGUAAAUAGUCUGCAUGCCGCCGGGCGCCAUGCCUGCAGGUCGACUCUAGAAAACAUG,binding signal,PUM1 PUF domain R4-RIF,5.22 log2 enrichment (interaction score)
same,binding signal,PUM1 PUF domain R4-DWA,5.39 log2 enrichment (interaction score)
GGCUAGAACUAGUGGAUCCCCCGGCGCCCGGCGGCUCGAGCCCGGGUAAGUGUACAUAGUCUGCAUGCCGCCGGGCGCCAUGCCUGCAGGUCGACUCUAGAAAACAUG,binding signal,PUM1 PUF domain R4-DWA,5.13 log2 enrichment (interaction score)
GGCUAGAACUAGUGGAUCCCCCGGCGCCCGGCGGCUCGAGCCCGGGUAAGUGUAAUUAGUCUGCAUGCCGCCGGGCGCCAUGCCUGCAGGUCGACUCUAGAAAACAUG,binding signal,PUM1 PUF domain R3-RIY,2.12 log2 enrichment (interaction score)
GGCUAGAACUAGUGGAUCCCCCGGCGCCCGGCGGCUCGAGCCCGGGUAAGUGUCAAUAGUCUGCAUGCCGCCGGGCGCCAUGCCUGCAGGUCGACUCUAGAAAACAUG,binding signal,PUM1 PUF domain R5-GKS,0.75 log2 enrichment (interaction score)
same,binding signal,PUM1 PUF domain R5-RQA,4.83 log2 enrichment (interaction score)
GGCUAGAACUAGUGGAUCCCCCGGCGCCCGGCGGCUCGAGCCCGGGUAAGUUUAAAUAGUCUGCAUGCCGCCGGGCGCCAUGCCUGCAGGUCGACUCUAGAAAACAUG,binding signal,PUM1 PUF domain R7-TVW,3 log2 enrichment (interaction score)
